Laboratory results reported in PubChem BioAssay (EPA / NIEHS).
“And” between values parts separate entries of the source, which are not always exact repeats. Equal entries are not always repeated. Some structures have more than one record in an assay (separate samples or runs), and their calls can disagree. The source made the active and inactive calls. The calls were made as follows: active = hit-call score of the fitted dose curve at least 0.9, where 1 is the maximum; inactive = score below 0.9.

Assays:
[1] = read-out: Thrombomodulin, THBD (gene 7056); assay: BSK_CASM3C_Thrombomodulin: BioMAP Diversity Plus: CASM3C Assay for Thrombomodulin Biomarker Activity (AID 2283051); conditions: primary human coronary artery smooth muscle cells; actives raise or lower the signal;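 also: thrombomodulin protein level measured by ELISA 24 h after dosing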
[2] = read-out: Tissue Factor, F3 (gene 2152); assay: BSK_CASM3C_TissueFactor: BioMAP Diversity Plus: CASM3C Assay for Tissue Factor Biomarker Activity (AID 2283052); conditions: primary human coronary artery smooth muscle cells; actives raise or lower the signal;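 also: cell surface tissue factor protein level read by ELISA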
[3] = read-out: Interferon-gamma inducible Protein 10 (IP10), CXCL10 (gene 3627); assay: BSK_hDFCGF_IP10: BioMAP Diversity Plus: hDFCGF Assay for Interferon-gamma inducible Protein 10 (IP10) Biomarker Activity (AID 2283053); conditions: primary human foreskin fibroblasts; actives raise or lower the signal
Procedure, shortened: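 Primary foreskin fibroblasts, human; 24 h compound exposure; IP-10 by ELISA; bidirectional fit vs DMSO.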

[4] = read-out: Urokinase-type plasminogen activator receptor (uPAR), PLAUR (gene 5329); assay: BSK_CASM3C_uPAR: BioMAP Diversity Plus: CASM3C Assay for Urokinase-type plasminogen activator receptor (uPAR) Biomarker Activity (AID 2283054); conditions: primary human coronary artery smooth muscle cells; actives raise or lower the signal;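 also: cell-surface uPAR protein level quantified by ELISA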
[5] = read-out: Vascular cell adhesion molecule 1 (VCAM1), VCAM1 (gene 7412); assay: BSK_CASM3C_VCAM1: BioMAP Diversity Plus: CASM3C Assay for Vascular cell adhesion molecule 1 (VCAM1) Biomarker Activity (AID 2283055); conditions: primary human coronary artery smooth muscle cells; actives raise or lower the signal;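 also: VCAM-1 protein level quantified by ELISA on the cells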
[6] = read-out: Collagen III, COL3A1 (gene 1281); assay: BSK_hDFCGF_CollagenIII: BioMAP Diversity Plus: hDFCGF Assay for Collagen III Biomarker Activity (AID 2283056); conditions: primary human foreskin fibroblasts; actives raise or lower the signal
Procedure, shortened: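 Human foreskin primary fibroblasts were exposed to test chemicals for 24 h, after which collagen III was quantified by ELISA. Activity was fitted bidirectionally against DMSO as negative control and baseline.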

[7] = read-out: Interleukin-8 (IL8), CXCL8 (gene 3576); assay: BSK_hDFCGF_IL8: BioMAP Diversity Plus: hDFCGF Assay for Interleukin-8 (IL8) Biomarker Activity (AID 2283058); conditions: primary human foreskin fibroblasts; actives raise or lower the signal
Procedure, shortened: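 hDFCGF human dermal fibroblasts; 24 h chemical exposure; IL-8 by ELISA; bidirectional curve fit vs DMSO baseline; gain or loss of signal scored.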

[8] = BSK_hDFCGF_Proliferation: Cell Proliferation Assessment in the BioMAP Diversity Plus: hDFCGF Assay (AID 2283059); conditions: primary human foreskin fibroblasts;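 also: curves fitted for both rise and fall of signal versus DMSO baseline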
Procedure, shortened: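 Total protein read at 560 nm after 0.1% SRB staining of TCA-fixed human skin fibroblasts, […]. Activity is fitted in both directions relative to DMSO as baseline.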

[9] = read-out: Macrophage colony-stimulating factor (MCSF), CSF1 (gene 1435); assay: BSK_hDFCGF_MCSF: BioMAP Diversity Plus: hDFCGF Assay for Macrophage colony-stimulating factor (MCSF) Biomarker Activity (AID 2283060); conditions: primary human foreskin fibroblasts; actives raise or lower the signal
Procedure, shortened: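 Human foreskin primary fibroblasts were treated with test chemical for 24 h, and M-CSF was then measured by ELISA. Data were fitted bidirectionally against DMSO as the negative control and activity baseline.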

[10] = BSK_hDFCGF_SRB: Viability Assessment in the BioMAP Diversity Plus: hDFCGF Assay (AID 2283061); conditions: primary human foreskin fibroblasts;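 also: cells exposed to compound for 24 h before the read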
Procedure, shortened: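 Human foreskin primary fibroblasts were treated with compound and assessed 24 h after dosing. Total protein was measured by sulforhodamine B staining (0.1% SRB after 10% TCA fixation, 560 nm read) as a cytotoxicity marker, with bidirectional fitting against DMSO baseline.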

[11] = read-out: TIMP metallopeptidase inhibitor 1 (TIMP1), TIMP1 (gene 7076); assay: BSK_hDFCGF_TIMP1: BioMAP Diversity Plus: hDFCGF Assay for TIMP metallopeptidase inhibitor 1 (TIMP1) Biomarker Activity (AID 2283062); conditions: primary human foreskin fibroblasts; actives raise or lower the signal
Procedure, shortened: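 Primary human foreskin fibroblasts in the hDFCGF system were dosed with compound for 24 h, then TIMP-1 was measured by ELISA. Activity was fitted bidirectionally relative to DMSO control; parallel SRB staining assessed cytotoxicity.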

[12] = read-out: Monokine induced gamma interferon (MIG), CXCL9 (gene 4283); assay: BSK_hDFCGF_MIG: BioMAP Diversity Plus: hDFCGF Assay for Monokine induced gamma interferon (MIG) Biomarker Activity (AID 2283063); conditions: primary human foreskin fibroblasts; actives raise or lower the signal
Procedure, shortened: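 ELISA read-out of MIG from primary human dermal fibroblasts 24 h post-dosing. Gain or loss of signal fitted bidirectionally, DMSO as baseline.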

[13] = read-out: Matrix Metallopeptidase 1 (MMP1), MMP1 (gene 4312); assay: BSK_hDFCGF_MMP1: BioMAP Diversity Plus: hDFCGF Assay for Matrix Metallopeptidase 1 (MMP1) Biomarker Activity (AID 2283064); conditions: primary human foreskin fibroblasts; actives raise or lower the signal
Procedure, shortened: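 hDFCGF primary fibroblasts (human foreskin); chemical added; 24 h; MMP1 by ELISA; bidirectional fit vs DMSO.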

[14] = read-out: Vascular cell adhesion molecule 1 (VCAM1), VCAM1 (gene 7412); assay: BSK_hDFCGF_VCAM1: BioMAP Diversity Plus: hDFCGF Assay for Vascular cell adhesion molecule 1 (VCAM1) Biomarker Activity (AID 2283065); conditions: primary human foreskin fibroblasts; actives raise or lower the signal;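 as to AC50: VCAM-1 protein level quantified by ELISA after 24 h chemical exposure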
Procedure, shortened: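 Primary human foreskin fibroblasts (hDFCGF system) were dosed with chemical and VCAM-1 was measured by ELISA 24 h later. Bidirectional curve fitting used DMSO as negative control and activity baseline.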

[15] = read-out: Plasminogen activator inhibitor-1 (PAI1), SERPINE1 (gene 5054); assay: BSK_hDFCGF_PAI1: BioMAP Diversity Plus: hDFCGF Assay for Plasminogen activator inhibitor-1 (PAI1) Biomarker Activity (AID 2283066); conditions: primary human foreskin fibroblasts; actives raise or lower the signal
Procedure, shortened: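 Primary dermal fibroblasts (human foreskin), hDFCGF system; compound 24 h; PAI-1 by ELISA; bidirectional fit vs DMSO control.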

[16] = read-out: Intercellular Adhesion Molecule 1 (ICAM1), ICAM1 (gene 3383); assay: BSK_KF3CT_ICAM1: BioMAP Diversity Plus: KF3CT Assay for Intercellular Adhesion Molecule 1 (ICAM1) Biomarker Activity (AID 2283067); conditions: primary human keratinocytes with fibroblasts; actives raise or lower the signal
Procedure, shortened: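 Human keratinocyte plus foreskin fibroblast primary co-culture was exposed to chemical for 24 h. ICAM-1 was then quantified by ELISA, and the data were fit bidirectionally against DMSO as the negative control and baseline.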

[17] = read-out: Interferon-gamma inducible Protein 10 (IP10), CXCL10 (gene 3627); assay: BSK_KF3CT_IP10: BioMAP Diversity Plus: KF3CT Assay for Interferon-gamma inducible Protein 10 (IP10) Biomarker Activity (AID 2283068); conditions: primary human keratinocytes with fibroblasts; actives raise or lower the signal
Procedure, shortened: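 Human keratinocyte plus foreskin fibroblast primary co-culture exposed to test chemical for 24 h; IP-10 measured by ELISA. Concentration-response fitted bidirectionally against DMSO control as baseline.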

[18] = read-out: Interleukin-1 alpha (IL1a), IL1A (gene 3552); assay: BSK_KF3CT_IL1a: BioMAP Diversity Plus: KF3CT Assay for Interleukin-1 alpha (IL1a) Biomarker Activity (AID 2283070); conditions: primary human keratinocytes with fibroblasts; actives raise or lower the signal
Procedure, shortened: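 Chemicals were dosed onto co-cultured human keratinocytes and foreskin fibroblasts, IL-1a was quantified by ELISA at 24 h, and activity was fitted in both directions relative to DMSO controls.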

[19] = read-out: Epidermal growth factor receptor (EGFR), EGFR (gene 1956); assay: BSK_hDFCGF_EGFR: BioMAP Diversity Plus: hDFCGF Assay for Epidermal growth factor receptor (EGFR) Biomarker Activity (AID 2283057); conditions: primary human foreskin fibroblasts; actives raise or lower the signal
Procedure, shortened: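 hDFCGF system, primary human foreskin fibroblasts; compound 24 h; EGFR measured by ELISA; DMSO = negative control/baseline; bidirectional fitting.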

[20] = BSK_KF3CT_SRB: Viability Assessment in the BioMAP Diversity Plus: KF3CT Assay (AID 2283069); conditions: primary human keratinocytes with fibroblasts;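 also: fitted for both signal gain and loss against DMSO baseline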
Procedure, shortened: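 Keratinocytes co-cultured with foreskin fibroblasts (human primary); chemical added, 24 h; fix 10% TCA, stain 0.1% SRB, A560. Bidirectional fit vs DMSO.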

Measured: AC50

CN(CCOc1ccc(CC2SC(=O)NC2=O)cc1)c1ccccn1 (stereo unspecified)
inactive: [1] | [4] | [5] | [6] | [7] | [10] | [11] | [12] | [13] | [14] | [15] | [16] | [17]
active: [2] 5.59 µM | [3] 0.0536 µM | [8] 13.3 µM | [9] 0.0484 µM | [18] 0.582 µM

BrC1CCC(Br)C(Br)CCC(Br)C(Br)CCC1Br (stereo unspecified)
active: [8] 1.33 µM | [9] 4.61 µM | [10] 1.5 µM | [14] 4.68 µM | [15] 1.37 µM | [17] 4.53 µM
inactive: [1] | [2] | [3] | [4] | [5] | [6] | [19] | [7] | [12] | [13] | [16] | [18]

C=CCOC(=O)CCC1CCCCC1
inactive: [1] | [2] | [3] | [4] | [5] | [6] | [19] | [7] | [9] | [10] | [11] | [12] | [13] | [14] | [15] | [16] | [17] | [18]
active: [8] 30.8 µM and 37.8 µM

CCC(=O)OCc1ccccc1
inactive: [1] | [2] | [3] | [4] | [5] | [6] | [19] | [7] | [8] | [9] | [10] | [12] | [13] | [14] | [15] | [16] | [17] | [18]

C[C@H]1C[C@@H]2[C@H]([C@@H](O)C[C@@]3(C)[C@H]2CC[C@]3(O)C(=O)CO)[C@@]2(C)C=CC(=O)C=C12
active: [4] 1.2 µM | [5] 860 nM and 150 nM | [10] 394 nM and 339 nM | [13] 150 nM and 626 nM | [15] 0.15 µM
inactive: [1] | [2] | [3] | [4] | [6] | [7] | [8] | [9] | [11] | [12] | [14] | [15] | [16] | [17] | [18]

COC(=O)c1ccc(C)cc1
inactive: [1] | [2] | [3] | [4] | [5] | [6] | [19] | [7] | [8] | [9] | [10] | [12] | [13] | [14] | [15] | [16] | [17] | [20] | [18]

CCc1c(C)cc(N)c(CC)c1N
inactive: [1] | [2] | [3] | [4] | [5] | [6] | [7] | [8] | [9] | [10] | [12] | [13] | [14] | [15] | [16] | [17] | [20]
active: [18] 1.94 µM

COc1cc(C=O)ccc1OC(=O)C(C)C
active: [4] 5.27 µM
inactive: [1] | [2] | [3] | [4] | [5] | [6] | [7] | [8] | [9] | [10] | [11] | [12] | [13] | [14] | [15] | [16] | [17] | [18]

O=C(O)c1ccc([N+](=O)[O-])cc1
inactive: [1] | [2] | [3] | [4] | [5] | [6] | [7] | [8] | [9] | [10] | [12] | [13] | [14] | [15] | [16] | [17] | [20] | [18]

C#C[C@]1(O)CC[C@H]2[C@@H]3CCC4=Cc5oncc5C[C@]4(C)[C@H]3CC[C@@]21C
inactive: [1] | [2] | [3] | [4] | [6] | [7] | [8] | [9] | [10] | [12] | [13] | [15] | [16] | [17] | [20] | [18]
active: [5] 25 µM | [14] 20 µM

CCCCCCCCC=O
inactive: [1] | [2] | [3] | [4] | [5] | [6] | [7] | [8] | [9] | [10] | [11] | [12] | [13] | [14] | [15] | [16] | [17] | [18]

CC1CCC(C(C)CS)CC1S (stereo unspecified)
active: [1] 29.1 µM | [3] 4.25 µM | [4] 20 µM | [5] 28.8 µM | [6] 4.29 µM | [7] 28 µM | [8] 4.84 µM | [9] 6.95 µM | [10] 7.28 µM | [12] 7.33 µM | [13] 9.03 µM | [14] 2.78 µM | [16] 35.5 µM | [17] 20 µM | [18] 30.2 µM
inactive: [2] | [19] | [15]
